Test results taken from PubChem BioAssay (NCATS).
Results filed as inconclusive are left out. Where a call stands in place of a potency, no number is given. Active and inactive are the calls of the source. Calls come from the whole dose curve; as a rule, active = well fitted curve in the direction sought with a large enough effect; inconclusive = small, poorly fitted or top-dose-only effect, or another doubt; inactive = no such curve, though single readings can be large; an effect the other way counts as inactive or inconclusive.

Molecular target: Cytochrome P450 2D6 (Homo sapiens) (UniProt P10635)
Assay: qHTS Assay for Inhibitors and Substrates of Cytochrome P450 2D6 (AID 891); note: potency is the fitted concentration of half-maximal effect; nearly all actives have a fitted effect of over 60% in size
Conditions: recombinant CYP2D6, luciferin-ME EGE luminescence
Protocol: NIH Molecular Libraries Screening Centers Network [MLSCN]
NIH Chemical Genomics Center [NCGC]
The P450 gene superfamily is involved in the metabolism and clearance of xenobiotics. This assay used human CYP2D6 to measure the demethylation of ethylene glycol ester of luciferin 6' methyl ether (Luciferin-ME EGE; […]) to luciferin. The luciferin is then measured by luminescence after the addition of a luciferase detection reagent. Luciferin-ME EGE concentration in the assay was equal to its Km for CYP2D6. Inhibitors and some substrates limit the production of luciferin, and decrease measured luminescence.
NCGC Assay Protocol Summary:
Two uL of enzyme and substrate mix (final concentrations: 5nM CYP2D6, 30uM Luciferin-ME EGE, 100mM KPO4) were dispensed into a white, solid bottom 1536-well microtiter plate. 23nL of compound was transferred by a pin tool. The plate was incubated at room temperature for 10 min. Two uL of an NADPH regeneration solution (Promega supplied reagent) was dispensed and the reaction was allowed to continue for 60 min at room temperature. Then the reaction was stopped by reconstituted luciferin detection buffer. After another 20 min of incubation the plate was read on the ViewLux (Perkin Elmer) at 60 sec exposure and 2x2 binning. This protocol was carried out with Promega-Glo reagents and further information can be found at http://www.promega.com/tbs/tb325/tb325.pdf. Data were normalized to the to AC100 inhibition (1.43 uM quinidine).
Keywords: P450, CYP2D6, Luciferase, MLSMR, MLSCN, NIH Roadmap, qHTS, NCGC

Cytochrome P450 2D6 (Homo sapiens), sequence (P10635 whole entry, looked up): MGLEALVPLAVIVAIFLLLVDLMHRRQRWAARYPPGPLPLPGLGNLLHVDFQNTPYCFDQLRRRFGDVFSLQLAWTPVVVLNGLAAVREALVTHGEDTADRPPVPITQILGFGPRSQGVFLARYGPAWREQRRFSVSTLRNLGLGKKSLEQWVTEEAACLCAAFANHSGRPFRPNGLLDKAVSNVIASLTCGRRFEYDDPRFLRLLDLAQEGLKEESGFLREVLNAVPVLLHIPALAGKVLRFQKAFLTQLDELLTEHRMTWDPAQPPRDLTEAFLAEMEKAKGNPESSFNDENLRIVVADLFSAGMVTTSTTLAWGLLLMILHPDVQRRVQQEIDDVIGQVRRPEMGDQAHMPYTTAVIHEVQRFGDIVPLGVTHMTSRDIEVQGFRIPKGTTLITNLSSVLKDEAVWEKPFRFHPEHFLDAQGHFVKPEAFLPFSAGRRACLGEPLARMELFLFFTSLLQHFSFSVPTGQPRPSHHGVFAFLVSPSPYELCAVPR

SMILES | Potency
CN(C)c1ccccc1CN1CCCN(Cc2ccccc2N(C)C)C1c1ccncc1 | 1260 nM (active)
CN1CCN2c3ncccc3Cc3ccccc3C2C1 (configuration not stated) | 501 nM (active)
CN(C)CCN(Cc1ccc(Cl)cc1)c1ccccn1 | 20 nM (active)

Test system: not listed separately
Assay: Confirmation and Secondary Assay for Modulators of Hemoglobin Beta Chain Splicing at IVS2 654 locus (AID 910);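 note: HeLa cells stably carrying EGFP split by mutant beta-globin IVS2-654 intron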
Conditions: HeLa EGFP-654 splicing reporter, GFP fluorescence, 48 h; series mostly up to 46.1 µM
Summary of the method: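 Readout: per-well total peak green fluorescence (488 nm ex, 500–520 nm em) from objects 5–250 µm, reflecting correct splicing of an EGFP-654 reporter. Compounds were applied for 2 days at 37 °C to overnight-plated HeLa EGFP-654 cells; controls were DMSO and 500 nM IVS2-654 PNA.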

SMILES | outcome
CC(NCCc1ccc(O)cc1)C(O)c1ccc(O)cc1 (configuration not stated) | inactive
COc1ccnc(CS(=O)c2nc3ccc(OC(F)F)cc3[nH]2)c1OC (configuration not stated) | inactive
O=C1C(CCC(O)c2ccc(F)cc2)C(c2ccc(O)cc2)N1c1ccc(F)cc1 (configuration not stated) | inactive
CC1(C)OC2CC3C4CC(F)C5=CC(=O)C=CC5(C)C4C(O)CC3(C)[C@]2(C(=O)CO)O1 (some centres not stated) | inactive
CCC(c1ccc(O)cc1)C(CC)c1ccc(O)cc1 (configuration not stated) | inactive
NCC1CCC(C(=O)O)CC1 (configuration not stated) | inactive
OC(c1cc(C(F)(F)F)nc2c(C(F)(F)F)cccc12)C1CCCCN1 (configuration not stated) | inactive
CS(=O)(=O)c1ccc(C2=C(c3ccccc3)C(=O)OC2)cc1 | inactive
COc1ccc2ccc(=O)oc2c1CC=C(C)C | inactive

Test system: not listed separately
Assay: Confirmation and Secondary Assay for Modulators of Hemoglobin Beta Chain Splicing at IVS2 705 locus (AID 930);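 note: HeLa cells stably expressing the EGFP-705 splicing reporter; GFP fluorescence per well restored by corrected splicing of the IVS2-705 intron in EGFP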
Conditions: HeLa EGFP-705 splicing reporter, GFP fluorescence, 48 h; series mostly up to 46.1 µM
Summary of the method: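 Read-out: total peak GFP fluorescence per well (488 nm excitation, 500-520 nm emission) by laser-scanning cytometry. Cells: HeLa EGFP-705 splicing reporter, 2 days compound exposure in Optimem/2% FCS.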

SMILES | outcome
CC(NCCc1ccc(O)cc1)C(O)c1ccc(O)cc1 (configuration not stated) | inactive
COc1ccnc(CS(=O)c2nc3ccc(OC(F)F)cc3[nH]2)c1OC (configuration not stated) | inactive
O=C1C(CCC(O)c2ccc(F)cc2)C(c2ccc(O)cc2)N1c1ccc(F)cc1 (configuration not stated) | inactive
CC1(C)OC2CC3C4CC(F)C5=CC(=O)C=CC5(C)C4C(O)CC3(C)[C@]2(C(=O)CO)O1 (some centres not stated) | inactive
CCC(c1ccc(O)cc1)C(CC)c1ccc(O)cc1 (configuration not stated) | inactive
NCC1CCC(C(=O)O)CC1 (configuration not stated) | inactive
OC(c1cc(C(F)(F)F)nc2c(C(F)(F)F)cccc12)C1CCCCN1 (configuration not stated) | inactive
CS(=O)(=O)c1ccc(C2=C(c3ccccc3)C(=O)OC2)cc1 | inactive
Cc1cc2nc3c(=O)[nH]c(=O)nc-3n(CC(O)C(O)C(O)CO)c2cc1C (configuration not stated) | inactive
COc1ccc2ccc(=O)oc2c1CC=C(C)C | inactive
